According to the antibiotic and cytotoxicity screens of Wong et al. (2023):
Out of some 39,000 compounds screened, about 3,300 (8.5%) were called active. The entries come from a sample that favours actives as a whole.

tested on: HepG2; assay: cytotoxicity call (relative viability < 0.9); conditions: 10 µM

**Q.** With `C[C@H]1CN([C@@H](C)CO)C(=O)Cc2cc(NC(=O)C3CCCCC3)ccc2O[C@H]1CN(C)Cc1ccc(C(=O)Nc2ccccc2N)cc1` as the compound, how does the cytotoxicity call read?
**A.** inactive

**Q.** For `O=c1c(O)c(-c2cc(O)c(O)c(O)c2)oc2cc(O)cc(O)c12`, which cytotoxicity call is on record?
**A.** inactive

**Q.** With `N[C@@H]1CC(=O)N(c2ccc(F)cc2)C1` as the compound, how does the cytotoxicity call read?
**A.** inactive

**Q.** `C[C@@H]1CCCCO[C@H](CN(C)Cc2ccccc2)[C@@H](C)CN([C@H](C)CO)C(=O)c2cc(NC(=O)Nc3cccc4ccccc34)ccc2O1` was tested. Which cytotoxicity call did it give?
**A.** inactive

**Q.** `C[C@H]1CN([C@@H](C)CO)C(=O)c2cc(NS(=O)(=O)c3cn(C)cn3)ccc2O[C@@H]1CN(C)S(=O)(=O)c1ccccc1` was tested. Which cytotoxicity call did it give?
**A.** inactive

**Q.** `CC1(C)C=C(C(=O)N2CCOCC2)C(C)(C)N1` was tested. Which cytotoxicity call did it give?
**A.** inactive

**Q.** With `COc1ccc(COC[C@]23NC(=S)N[C@H](c4ccccc4O2)[C@H]3CO[Si](C)(C)C(C)(C)C)cc1` as the compound, how does the cytotoxicity call read?
**A.** inactive

**Q.** `NCCN1CCO[C@@H](CC(=O)Nc2cc(Cl)cc(Cl)c2)C1=O` was tested. Which cytotoxicity call did it give?
**A.** inactive

**Q.** `COc1ccc(S(=O)(=O)Nc2ccc3c(c2)C(=O)N([C@@H](C)CO)C[C@@H](C)[C@H](CN(C)CC2CCCCC2)OCCCC[C@@H](C)O3)cc1` was tested. Which cytotoxicity call did it give?
**A.** inactive

**Q.** With `COc1ccc(NC(=O)N(C)C[C@H]2Oc3ccc(NC(=O)CCCCCC(=O)Nc4ccccc4N)cc3CC(=O)N([C@H](C)CO)C[C@H]2C)cc1` as the compound, how does the cytotoxicity call read?
**A.** inactive

**Q.** `CCN1CCN(C2=C(NS(=O)(=O)c3ccc(Br)s3)C(=O)c3ccccc3C2=O)CC1` was tested. Which cytotoxicity call did it give?
**A.** active

**Q.** `O=C(Nc1ccc(Oc2ccc(Cl)cc2)c(Cl)c1)c1cc(I)cc(I)c1O` was tested. Which cytotoxicity call did it give?
**A.** active

**Q.** How did the cytotoxicity call turn out when `COc1ccc(S(=O)(=O)N(C)C[C@H]2OCCCC[C@H](C)Oc3ccc(NC(=O)Nc4ccc(C(F)(F)F)cc4)cc3C(=O)N([C@H](C)CO)C[C@@H]2C)cc1` was run?
**A.** active

**Q.** For `COc1ccc(NC(=O)Nc2ccc3c(c2)C(=O)N([C@@H](C)CO)C[C@@H](C)[C@H](CN(C)Cc2ccc4c(c2)OCO4)OCCCC[C@@H](C)O3)cc1`, which cytotoxicity call is on record?
**A.** inactive

**Q.** Which cytotoxicity call does the source give for `C=CCC[C@H](Cc1ccc(F)cc1)C(=O)OC[C@@H](NC(=O)[C@@H](CC=C)CC(=O)N[C@H](CO)Cc1ccccc1)C(C)(C)C` here?
**A.** inactive

**Q.** With `COc1ccc2c3c([nH]c2c1)[C@@H](CO)N(C[C@]13CCN(CC1)C(=O)Nc1ccc(cc1)F)C(=O)c1ccc(cc1)F` as the compound, how does the cytotoxicity call read?
**A.** inactive

**Q.** `C[C@H]1CN([C@@H](C)CO)C(=O)Cc2cc(NS(=O)(=O)c3ccc(Cl)cc3)ccc2O[C@@H]1CN(C)Cc1ccc(C(F)(F)F)cc1` was tested. Which cytotoxicity call did it give?
**A.** active

**Q.** `Cc1ccc(S(=O)(=O)N(C)C[C@H]2Oc3ccc(NS(=O)(=O)c4c(C)noc4C)cc3C(=O)N([C@@H](C)CO)C[C@H]2C)cc1` was tested. Which cytotoxicity call did it give?
**A.** inactive

**Q.** `C[C@H]1CN([C@@H](C)CO)C(=O)Cc2cc(NC(=O)Cc3cn(C)c4ccccc34)ccc2O[C@@H]1CN(C)Cc1ccc(C(=O)Nc2ccccc2N)cc1` was tested. Which cytotoxicity call did it give?
**A.** inactive

**Q.** Which cytotoxicity call does the source give for `C[C@H]1CN([C@@H](C)CO)C(=O)c2cccc(NS(=O)(=O)c3ccc(F)cc3)c2O[C@H]1CN(C)S(C)(=O)=O` here?
**A.** inactive

**Q.** For `COCC#Cc1cnc2c(c1)C(=O)N([C@@H](C)CO)C[C@@H](C)[C@H](CN(C)C(=O)c1ccc3c(c1)OCO3)O2`, which cytotoxicity call is on record?
**A.** inactive

**Q.** Which cytotoxicity call does the source give for `C[C@@H]1CCCCO[C@H](CN(C)C(=O)C2CCCCC2)[C@@H](C)CN([C@@H](C)CO)C(=O)c2cc(NC(=O)Nc3ccccc3)ccc2O1` here?
**A.** active

**Q.** For `C[C@@H]1CCCCO[C@@H](CN(C)Cc2ccc(Cl)c(Cl)c2)[C@@H](C)CN([C@@H](C)CO)C(=O)c2cc(NS(=O)(=O)c3ccc(F)cc3)ccc2O1`, which cytotoxicity call is on record?
**A.** inactive

**Q.** For `CC(C)NC(=O)N(C)C[C@@H]1Oc2ccc(NS(=O)(=O)c3cn(C)cn3)cc2C(=O)N([C@@H](C)CO)C[C@H]1C`, which cytotoxicity call is on record?
**A.** inactive

**Q.** `C[C@@H]1CN([C@@H](C)CO)C(=O)c2cccc(NC(=O)c3ccc(-c4nccs4)cc3)c2O[C@@H]1CN(C)Cc1ccc(Cl)c(Cl)c1` was tested. Which cytotoxicity call did it give?
**A.** active

**Q.** With `C[C@H]1CCCCO[C@@H](CN(C)C(=O)Nc2ccc3c(c2)OCO3)[C@@H](C)CN([C@@H](C)CO)C(=O)c2cc(NC(=O)C3CCCCC3)ccc2O1` as the compound, how does the cytotoxicity call read?
**A.** inactive

**Q.** How did the cytotoxicity call turn out when `C[C@@H]1CCCCO[C@H](CN(C)Cc2ccc(Cl)c(Cl)c2)[C@@H](C)CN([C@@H](C)CO)C(=O)c2cc(NC(=O)Nc3ccccc3)ccc2O1` was run?
**A.** inactive

**Q.** With `C[C@@H]1CN([C@@H](C)CO)C(=O)c2cc(NC(=O)Nc3ccccc3)ccc2O[C@H]1CN(C)S(=O)(=O)c1cn(C)cn1` as the compound, how does the cytotoxicity call read?
**A.** inactive

**Q.** `Cc1noc(C)c1NC(=O)N(C)C[C@H]1OCCCC[C@H](C)Oc2ccc(NC(=O)Nc3cccc4ccccc34)cc2C(=O)N([C@H](C)CO)C[C@@H]1C` was tested. Which cytotoxicity call did it give?
**A.** inactive

**Q.** With `NCc1cccc2c1OCCCO2` as the compound, how does the cytotoxicity call read?
**A.** inactive

**Q.** Which cytotoxicity call does the source give for `C[C@@H]1CN([C@@H](C)CO)C(=O)Cc2cc(NC(=O)Nc3ccc(C(F)(F)F)cc3)ccc2O[C@H]1CN(C)C(=O)Nc1ccc2c(c1)OCO2` here?
**A.** inactive

**Q.** For `C[C@H](CO)N1C[C@H](C)[C@H](CN(C)Cc2ccc(Oc3ccccc3)cc2)Oc2ccc(NC(=O)c3ccncc3)cc2C1=O`, which cytotoxicity call is on record?
**A.** active

**Q.** Which cytotoxicity call does the source give for `Cc1ccc2ncccc2c1` here?
**A.** inactive

**Q.** For `CC(=O)N1[C@H](Cn2cncn2)C[C@H]2CN(C(N)=O)CC[C@H]21`, which cytotoxicity call is on record?
**A.** inactive

**Q.** With `C[C@@H]1CN([C@@H](C)CO)C(=O)Cc2cc(NC(=O)CCCCCC(=O)Nc3ccccc3N)ccc2O[C@H]1CN(C)Cc1ccc(-c2ccccc2)cc1` as the compound, how does the cytotoxicity call read?
**A.** inactive

**Q.** `C[C@H](CO)N1C[C@H](C)[C@H](CN(C)S(=O)(=O)c2ccc3c(c2)OCCCO3)OCc2cnnn2CCCC1=O` was tested. Which cytotoxicity call did it give?
**A.** inactive

**Q.** For `C[C@H]1CN([C@@H](C)CO)C(=O)Cc2cc(NS(=O)(=O)c3ccc(Cl)cc3)ccc2O[C@H]1CN(C)Cc1ccc(-c2ccccc2)cc1`, which cytotoxicity call is on record?
**A.** active

**Q.** How did the cytotoxicity call turn out when `COc1ccc(NC(=O)Nc2ccc3c(c2)C(=O)N([C@@H](C)CO)C[C@@H](C)[C@@H](CN(C)C(=O)C2CCCCC2)OCCCC[C@@H](C)O3)cc1` was run?
**A.** inactive

**Q.** With `O=C(NCCCN1CCOCC1)[C@@H]1[C@@H](CO)[C@@H]2Cn3c(ccc(C4=CCCCC4)c3=O)[C@H]1N2` as the compound, how does the cytotoxicity call read?
**A.** inactive

**Q.** With `COc1cccc(C(=O)Nc2ccc3c(c2)C(=O)N(C)[C@H]2CC[C@H](CC(=O)NCC(F)(F)F)O[C@H]2CO3)c1` as the compound, how does the cytotoxicity call read?
**A.** inactive

**Q.** For `C[C@@H]1CCCCO[C@H](CN(C)S(=O)(=O)c2cccs2)[C@H](C)CN([C@H](C)CO)C(=O)c2cc(NC(=O)Cc3ccccc3)ccc2O1`, which cytotoxicity call is on record?
**A.** inactive

**Q.** Which cytotoxicity call does the source give for `CCC(=O)NCc1nn(C)c2c1COCC2` here?
**A.** inactive

**Q.** For `C[C@@H]1CN([C@@H](C)CO)C(=O)Cc2cc(NC(=O)Nc3ccc(C(F)(F)F)cc3)ccc2O[C@@H]1CN(C)Cc1ccc(C(=O)O)cc1`, which cytotoxicity call is on record?
**A.** inactive

**Q.** With `COc1ccc(S(=O)(=O)Nc2ccc3c(c2)C(=O)N([C@@H](C)CO)C[C@H](C)[C@@H](CN(C)Cc2ccc(C(F)(F)F)cc2)OCCCC[C@@H](C)O3)cc1` as the compound, how does the cytotoxicity call read?
**A.** active

**Q.** How did the cytotoxicity call turn out when `C=CCN(C(=O)[C@H]1N(C(C)(C)CO)C(=O)[C@H]2[C@H](C(=O)O)[C@@H]3C=C[C@@]21O3)C(C)(C)C` was run?
**A.** inactive

**Q.** `Cn1cnc(S(=O)(=O)N2C[C@@H](O)COC[C@@H]3O[C@H](CC(=O)NCc4cc(F)cc(F)c4)CC[C@H]32)c1` was tested. Which cytotoxicity call did it give?
**A.** inactive

**Q.** How did the cytotoxicity call turn out when `C[C@H](CO)N1C[C@H](C)[C@@H](CN(C)S(=O)(=O)c2ccc(Cl)cc2)Oc2ccc(NC(=O)CCN3CCOCC3)cc2CC1=O` was run?
**A.** inactive

**Q.** For `C[C@@H]1CN([C@@H](C)CO)S(=O)(=O)c2ccc(C#Cc3ccncc3)cc2O[C@H]1CN(C)C(=O)c1ccncc1`, which cytotoxicity call is on record?
**A.** inactive

**Q.** `Cc1noc(C)c1NC(=O)Nc1ccc2c(c1)CC(=O)N([C@@H](C)CO)C[C@@H](C)[C@H](CN(C)Cc1ccc(C(F)(F)F)cc1)O2` was tested. Which cytotoxicity call did it give?
**A.** inactive

**Q.** With `COc1ccc(NC(=O)Nc2ccc3c(c2)C(=O)N([C@@H](C)CO)C[C@@H](C)[C@H](CN(C)C(=O)NC(C)C)OCCCC[C@@H](C)O3)cc1` as the compound, how does the cytotoxicity call read?
**A.** inactive

**Q.** With `C[C@@H]1CCCCO[C@H](CN(C)C(=O)C2CCCCC2)[C@@H](C)CN([C@@H](C)CO)C(=O)c2cc(NC(=O)Nc3ccc(F)cc3)ccc2O1` as the compound, how does the cytotoxicity call read?
**A.** active

**Q.** With `Cc1noc(C)c1S(=O)(=O)Nc1ccc2c(c1)CC(=O)N([C@H](C)CO)C[C@H](C)[C@H](CN(C)Cc1ccc(-c3ccccc3)cc1)O2` as the compound, how does the cytotoxicity call read?
**A.** inactive

**Q.** How did the cytotoxicity call turn out when `COc1ccc(NC(=O)Nc2ccc3c(c2)C(=O)N([C@H](C)CO)C[C@@H](C)[C@@H](CN(C)S(C)(=O)=O)O3)cc1` was run?
**A.** inactive

**Q.** How did the cytotoxicity call turn out when `COc1cc2c(cc1OC)-c1onc(-c3ccc(OCCO[Si](C(C)C)(C(C)C)C(C)C)cc3)c1CCCN(C[C@@H](C)O)CC2` was run?
**A.** inactive

**Q.** `Cc1noc(C)c1S(=O)(=O)Nc1cccc2c1O[C@@H](CN(C)S(=O)(=O)c1ccccc1)[C@@H](C)CN([C@@H](C)CO)C2=O` was tested. Which cytotoxicity call did it give?
**A.** inactive

**Q.** For `C[C@@H]1CN([C@H](C)CO)C(=O)c2cc(NS(=O)(=O)c3ccc(F)cc3)ccc2O[C@@H]1CN(C)CC1CC1`, which cytotoxicity call is on record?
**A.** inactive

**Q.** `O=C1O[C@@H](c2ccccc2)[C@@H](c2ccccc2)N2[C@@H](c3ccccc3OCCO)[C@]3(C(=O)Nc4ccc(C#CC5(O)CCCCCC5)cc43)[C@@H](C(=O)N3CCCCCCC3)[C@H]12` was tested. Which cytotoxicity call did it give?
**A.** inactive
